Drawing on PubChem BioAssay (Tox21), this text covers Potency and activation for 21 compounds.

Molecules are shown by their SMILES. Values joined by “and” are separate entries in the source; they are usually repeats but may differ in a detail not shown here. Equal values may be shown once. Unmarked numbers belong to inactive results. Active and inactive are the calls of the source. Unless noted, calls come from the whole dose curve; as a rule, active = well fitted curve in the direction sought with a large enough effect in the repeat runs; inconclusive = weak or mixed curves; inactive = no such curve, though single readings can be large; an effect the other way counts as inactive or inconclusive.

The nature of test [1]: qHTS assay to identify small molecule antagonists of the thyroid receptor (TR) signaling pathway - cell viability counter screen (AID 743064). Note: nearly all actives have a fitted effect of over 50% in size. Note: potency is the fitted concentration of half-maximal effect. Put shortly: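 CellTiter-Fluor readout, 30 min at 37 °C/5% CO2, following 23.5 h incubation of GH3.TRE-Luc cells with test compound and 1 nM T3 (final).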
A short description of test [2]: qHTS assay to identify small molecule antagonists of the thyroid receptor (TR) signaling pathway (AID 743065). Note: nearly all actives have a fitted effect of over 55% in size. Note: potency is the fitted concentration of half-maximal effect. Put shortly:
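GH3.TRE-Luc rat pituitary cells (two TREs driving luciferase) were dosed with compound, then stimulated with 1 nM T3 (final) for 23.5 h at 37 C. ONE-Glo luminescence was the read-out, with CellTiter-Fluor fluorescence as the cytotoxicity counter-screen.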
(In qHTS, concentration-response curves come from the screen itself.)

Test [3] concerns thyroid hormone receptor (rat, GH3 cells). Put plainly: qHTS assay to identify small molecule agonists of the thyroid receptor (TR) signaling pathway (AID 743066; calls by dose curve).
The target in test [4] is Estrogen receptor (Homo sapiens) (UniProt P03372). Description: qHTS assay to identify small molecule antagonists of the estrogen receptor alpha (ER-alpha) signaling pathway (AID 743069; active = well fitted curve in the direction sought with a large enough effect in the signal ratio in the repeat runs, not every such curve was filed as active; inconclusive = weak or mixed curves, or effect the other way; inactive = no such curve, though single readings can be large or run the other way; the % refers to the signal ratio; note: potency is the fitted concentration of half-maximal effect). In outline: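 Reporter cells (ER-alpha-bla, HEK293 background) are conditioned overnight in stripped-serum medium (2% charcoal-stripped FBS). Compound and 17beta-estradiol exposure runs 18 hr at 37C, 5% CO2.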

Test [5] can be described thus: qHTS assay to identify small molecule antagonists of the estrogen receptor alpha (ER-alpha) signaling pathway - cell viability counter screen (AID 743074; calls by dose curve;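 note: HEK293 cells carrying ER-alpha-UAS-bla reporter stimulated with 17beta-estradiol; nearly all actives have a fitted effect of over 45% in size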).
Test [6] deals with Estrogen receptor (Homo sapiens) (UniProt P03372). Put plainly: qHTS assay to identify small molecule agonists of the estrogen receptor alpha (ER-alpha) signaling pathway (AID 743075; calls by dose curve;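 note: HEK293 GripTite cells with ER-alpha and UAS-driven beta-lactamase reporter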; note: potency is the fitted concentration of half-maximal effect).
Test [7] has the same target. Description: qHTS assay to identify small molecule agonists of the estrogen receptor alpha (ER-alpha) signaling pathway using the BG1 cell line (AID 743079). Note: nearly all actives have a fitted effect of over 20% in size. To be noted: BG1Luc4E2 cells, ERE-luciferase agonist, 22 h.
Test [8] can be described thus: qHTS assay to identify small molecule antagonists of the estrogen receptor alpha (ER-alpha) signaling pathway using the BG1 cell line (AID 743080; calls by dose curve;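 note: BG1 cells stimulated with 17beta-estradiol alongside compound; nearly all actives have a fitted effect of over 25% in size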; note: potency is the fitted concentration of half-maximal effect). Put shortly:
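Luciferase inhibition measured with ONE-Glo after 30 min at RT in BG1Luc4E2 cells given test compounds and 17beta-estradiol for 21.5 h at 37 C; CellTiter-Fluor viability read in the same wells beforehand.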

The nature of test [9]: qHTS assay to identify small molecule antagonists of the estrogen receptor alpha (ER-alpha) signaling pathway using the BG1 cell line - cell viability counter screen (AID 743081).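 Note: compound given together with 17beta-estradiol as the ER stimulus; nearly all actives have a fitted effect of over 45% in size.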
The target in the next test is Aromatase (Homo sapiens) (UniProt P11511). Description: qHTS assay to identify aromatase inhibitors (AID 743083). Note: nearly all actives have a fitted effect of over 55% in size. Note: potency is the fitted concentration of half-maximal effect.
% is set by controls: 0 for no effect and ±100 for the full control effect.

Sequence of Aromatase (Homo sapiens) (P11511 whole entry, looked up): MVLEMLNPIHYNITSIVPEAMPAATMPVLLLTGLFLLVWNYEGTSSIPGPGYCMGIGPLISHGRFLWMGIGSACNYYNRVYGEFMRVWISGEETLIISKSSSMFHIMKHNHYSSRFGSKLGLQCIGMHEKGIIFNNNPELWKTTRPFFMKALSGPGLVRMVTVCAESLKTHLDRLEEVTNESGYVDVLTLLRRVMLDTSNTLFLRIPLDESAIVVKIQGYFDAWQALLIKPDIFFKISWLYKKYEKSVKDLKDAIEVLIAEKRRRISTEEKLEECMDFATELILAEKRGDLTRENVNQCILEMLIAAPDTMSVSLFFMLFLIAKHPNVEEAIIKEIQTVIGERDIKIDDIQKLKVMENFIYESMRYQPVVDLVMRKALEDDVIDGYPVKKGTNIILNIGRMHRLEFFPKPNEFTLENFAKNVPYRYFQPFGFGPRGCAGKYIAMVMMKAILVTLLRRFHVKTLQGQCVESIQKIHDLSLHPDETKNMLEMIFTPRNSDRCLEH
Sequence of Estrogen receptor (Homo sapiens) (P03372 whole entry, looked up): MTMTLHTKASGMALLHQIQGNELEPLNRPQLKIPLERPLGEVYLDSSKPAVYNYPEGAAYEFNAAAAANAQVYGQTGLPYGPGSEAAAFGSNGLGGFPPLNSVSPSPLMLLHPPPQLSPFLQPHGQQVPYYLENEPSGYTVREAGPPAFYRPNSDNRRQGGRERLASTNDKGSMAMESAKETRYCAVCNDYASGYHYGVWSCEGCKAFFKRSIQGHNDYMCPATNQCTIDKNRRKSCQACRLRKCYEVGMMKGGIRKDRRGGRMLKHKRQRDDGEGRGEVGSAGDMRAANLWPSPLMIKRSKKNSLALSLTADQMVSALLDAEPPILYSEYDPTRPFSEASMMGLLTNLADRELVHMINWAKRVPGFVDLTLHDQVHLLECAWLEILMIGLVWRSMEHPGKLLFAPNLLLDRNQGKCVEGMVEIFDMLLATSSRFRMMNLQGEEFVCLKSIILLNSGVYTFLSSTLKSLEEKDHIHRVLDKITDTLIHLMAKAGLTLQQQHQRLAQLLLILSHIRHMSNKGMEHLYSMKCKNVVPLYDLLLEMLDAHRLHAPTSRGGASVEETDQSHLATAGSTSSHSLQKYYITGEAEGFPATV

In the case of `CCN(CC)CCOC(=O)C(O)(c1ccccc1)c1ccccc1`, the Potency entry in test [1], in [2], in [3], in [4], in [5] and in [6] was “inactive” each time. The Potency entry (in [8]; in test [9]; in the test with Aromatase (Homo sapiens)) was “inactive” throughout. Also, in test [7] (at 70.3 µM (top of the series)), the activation is 1.82%.
Turning to `C/C(=N\NC(=O)Nc1cc(F)cc(F)c1)c1ncccc1C(=O)O`, the Potency entry in [1], in test [2], in test [3], in test [4], in test [5] and in [6] was “inactive” throughout. Besides, the Potency entry (in test [8]; in [9]; with Aromatase (Homo sapiens)) was “inactive” each time. The activation in test [7] (at 70.3 µM (top of the series)) is -0.0536%.
Consider `COP(=O)(OC)O/C(C)=C/C(=O)N(C)C`, for which the Potency result in test [1], in [2], in [3], in test [4], in test [5] and in test [6] was “inactive” throughout. Also, the Potency entry (in test [8]; in test [9]; in the test with Aromatase (Homo sapiens)) was “inactive” each time. The activation in [7] (at 95 µM (top of the series)) was -7.62%.
Turning to `NC(=O)OCCCc1ccccc1`, the Potency result in [1], in test [2], in test [3], in [4], in [5] and in test [6] was “inactive” each time. Moreover, the Potency entry (in [8]; in [9]; with Aromatase (Homo sapiens)) was “inactive” each time. Moreover, in test [7] (at 70.3 µM (top of the series)), the activation was 2.88%.
Take `NNC(N)=O`: the Potency result in test [1], in test [2], in test [3], in [4], in [5] and in test [6] was “inactive” in each case. Further, the Potency result (in test [8]; in test [9]; in the test with Aromatase (Homo sapiens)) was “inactive” each time. Further, the activation in [7] (at 95 µM (top of the series)) was -3.44%.
As to `O=C(CCl)NCO`, the Potency result in [1], in test [2], in [3], in test [4], in test [5] and in test [6] was “inactive” throughout. Moreover, the Potency result (in test [9]; in the test with Aromatase (Homo sapiens)) was “inactive” each time. Besides, in test [7] (at 70.3 µM (top of the series)), the activation is -9.09%.
For `CC(C)[N+](C)(CCC(C(N)=O)(c1ccccc1)c1ccccc1)C(C)C`, the Potency result in test [1], in test [2], in [3], in test [4], in test [5] and in test [6] was “inactive” throughout. Moreover, the Potency result (in test [8]; in [9]; with Aromatase (Homo sapiens)) was “inactive” throughout. The activation in test [7] (at 32.5 µM (top of the series)) is 1.94%.
`CCCCCCC(=O)CCCCCC/C=C/C[C@@H](O)[C@H](O)[C@@](N)(CO)C(=O)O`: the Potency result in test [1], in [2], in test [3], in [4], in [5] and in test [6] was “inactive” each time. In addition, the Potency entry (in test [8]; in test [9]; in the test with Aromatase (Homo sapiens)) was “inactive” throughout. The activation in test [7] (at 70.3 µM (top of the series)) was -8.98% and -0.434%.
In the case of `NC(=O)CS(=O)C(c1ccccc1)c1ccccc1` (stereo not given), the Potency result in [1], in [2], in [3], in [4], in test [5] and in test [6] was “inactive” in each case. Besides, the Potency entry (in test [8]; in test [9]; in the test with Aromatase (Homo sapiens)) was “inactive” each time. Further, the activation in [7] (at 70.3 µM (top of the series)) was -2.29%.
Consider `S=C=S`, for which the Potency result in test [1], in test [2], in [3], in [4], in [5] and in test [6] was “inactive” in each case. Further, the Potency result (in test [8]; in test [9]; in the test with Aromatase (Homo sapiens)) was “inactive” in each case. Besides, the activation in test [7] (at 70.3 µM (top of the series)) was -5.81% and -2.85%.
With `C=CCCC#N`, the Potency result in test [1], in test [2], in test [3], in test [4], in test [5] and in [6] was “inactive” in each case. The Potency entry (in test [8]; in [9]; with Aromatase (Homo sapiens)) was “inactive” each time. Also, in [7] (at 70.3 µM (top of the series)), the activation is -1.77%.
Turning to `N[C@@H]1C[C@H]1c1ccccc1`, the Potency result in [1], in test [2], in test [3], in [4], in test [5] and in test [6] was “inactive” each time. Besides, in test [9], the Potency result is “inactive”. Also, the activation in test [7] (at 70.3 µM (top of the series)) is 1.81%.
As to `CN(C)C(=O)Oc1cc(OC(=O)N(C)C)cc(C(O)CNC(C)(C)C)c1` (stereo not given), the Potency result in test [1], in [2], in test [3], in test [4], in test [5] and in test [6] was “inactive” each time. In addition, the Potency entry (in test [8]; in test [9]; with Aromatase (Homo sapiens)) was “inactive” each time. Moreover, the activation in test [7] (at 32.5 µM (top of the series)) was -8.21%.
Consider `CC1NCCOC1c1ccccc1` (stereo not given), for which the Potency entry in [1], in [2], in test [3], in test [4], in test [5] and in test [6] was “inactive” in each case. In addition, the Potency result (in test [8]; in [9]; with Aromatase (Homo sapiens)) was “inactive” each time. The activation in test [7] (at 70.3 µM (top of the series)) was 12.2%.
Take `O=C(Cl)c1ccccc1`: the Potency entry in [1], in [2], in test [3], in test [4], in test [5] and in [6] was “inactive” each time. For the same compound, the Potency entry (in [9]; with Aromatase (Homo sapiens)) was “inactive” in each case. In addition, the activation in test [7] (at 95 µM (top of the series)) is 1.6%.
Regarding `CCNc1nc(NCC)nc(SC)n1`, the Potency result in test [1], in [2], in [3], in test [4], in test [5] and in test [6] was “inactive” throughout. Further, the Potency result (in [8]; in test [9]; with Aromatase (Homo sapiens)) was “inactive” in each case. Further, in [7] (at 70.3 µM (top of the series)), the activation was -15.9%.
In the case of `COP(=O)(O)OC`, the Potency entry in test [1], in test [2], in [3], in [4], in [5] and in test [6] was “inactive” each time. Also, the Potency result (in [8]; in [9]; with Aromatase (Homo sapiens)) was “inactive” in each case. Moreover, the activation in test [7] (at 95 µM (top of the series)) was -8.98%.
Regarding `CCCCCCCC(=O)Cl`, the Potency result in test [1], in test [2], in [3], in [4], in test [5] and in test [6] was “inactive” throughout. In addition, the Potency entry (in test [8]; in [9]; in the test with Aromatase (Homo sapiens)) was “inactive” throughout. Also, the activation in [7] (at 95 µM (top of the series)) is -1.47%.
As for `C[C@H]1CCCC(=O)CCC/C=C/c2cc(O)cc(O)c2C(=O)O1`, the Potency in test [1] was 23.4 µM (active) and 20 µM (active); in [2], 23.4 µM (active) and 15.9 µM (active); in test [4], 47.2 µM [inconclusive] (active); in test [6], 13.3 nM [inconclusive] (active) and 71.5 nM [inconclusive] (active); in test [8], 22.4 µM (active); with Aromatase (Homo sapiens), 23.4 µM (active). Besides, the Potency result in [3] and in [5] was “inactive” throughout. In addition, the activation in test [7] (at 32.5 µM (top of the series)) is -13.6% (active); in test [7] (at 70.3 µM (top of the series)), -34.9% (active).
On to `CCN(CCO)CCO`, for which the Potency result in test [1], in [2], in [3], in [4], in test [5] and in test [6] was “inactive” throughout. Besides, the Potency entry (in test [8]; in test [9]; with Aromatase (Homo sapiens)) was “inactive” in each case. Besides, the activation in [7] (at 70.3 µM (top of the series)) was -3.36%.
Regarding `CCC1(c2ccccc2)CCC(=O)NC1=O` (stereo not given), the Potency entry in test [1], in test [2], in test [3], in test [4], in test [5] and in test [6] was “inactive” throughout. The Potency result (in [8]; with Aromatase (Homo sapiens)) was “inactive” each time. The activation in [7] (at 70.3 µM (top of the series)) was 2.78%.
